From PubChem
Luciferase inh = blocks purified firefly luciferase enzyme activity; P08659; Potency, µM (doses to about 115 µM), usual class: inhibitors; hit rate 2.5% among 76,000; AID 1347043; purified P. pyralis luciferase, luminescence, biochemical; further: nearly all actives have a fitted effect of over 65% in size
Target sequence (P08659 whole entry, looked up): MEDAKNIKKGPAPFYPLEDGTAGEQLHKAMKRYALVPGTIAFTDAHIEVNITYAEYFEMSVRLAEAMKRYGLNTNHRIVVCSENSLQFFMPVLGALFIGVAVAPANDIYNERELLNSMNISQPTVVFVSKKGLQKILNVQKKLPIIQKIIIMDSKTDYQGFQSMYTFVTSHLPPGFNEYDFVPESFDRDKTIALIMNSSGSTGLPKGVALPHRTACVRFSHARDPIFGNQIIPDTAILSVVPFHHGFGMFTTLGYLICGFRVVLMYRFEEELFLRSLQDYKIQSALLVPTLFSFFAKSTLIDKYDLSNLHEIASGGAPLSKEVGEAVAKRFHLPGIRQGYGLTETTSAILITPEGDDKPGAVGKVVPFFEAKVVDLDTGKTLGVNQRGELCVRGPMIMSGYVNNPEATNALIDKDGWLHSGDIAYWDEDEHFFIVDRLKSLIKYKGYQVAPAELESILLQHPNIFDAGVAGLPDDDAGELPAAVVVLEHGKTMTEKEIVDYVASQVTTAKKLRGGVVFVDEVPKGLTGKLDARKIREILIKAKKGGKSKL
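Cell-free enzyme assay, 10nM P. pyralis luciferase, luciferin and ATP each at 10uM. Inhibition profiled over a 6-point titration, read as luminescence.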
3T3 cytotox = cytotoxic compounds in NIH 3T3 cells; NIH 3T3 viability, CellTiter-Glo ATP luminescence, 48-72 h; AID 1345082; hit rate 4.3% among 94,000; Potency, µM (doses to about 96.7 µM), without a hit: top-dose activity change, negative = cytotoxicity, usual class: inhibitors; further: nearly all actives have a fitted effect of over 55% in size
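Cytotoxicity was measured by CellTiter-Glo ATP luminescence after 48 or 72 h compound exposure at 37 °C. Mouse NIH 3T3 fibroblasts were seeded at 400 cells/well and dosed by 23 nL pin transfer.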
hNpr1 antagonist = human Npr1 receptor antagonism; P16066; HEK293 hNpr1 GloSensor cGMP, ANP-stimulated luminescence; Potency, µM (highest dose often 46.3 µM), without a hit: top-dose activity change, negative = inhibition, usual class: inhibitors; hit rate 1.6% among 76,000; AID 1347048; calls by dose curve; further: nearly all actives have a fitted effect of over 60% in size
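Compound pre-incubated 30 min at room temperature on GloSensor-loaded HEK293 cells stably carrying hNpr1 and the pGS-40F cGMP biosensor. Stimulation uses hNppA at 0.1 nM final; luminescence is taken at baseline and 20 min post-agonist.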
HEK293 tox = kills HEK 293 cells. HEK 293 viability, ATP luminescence (CellTiter-Glo), 48-72 h. Potency, µM (titrated, usually from 115 µM), for the others: at the highest dose activity change, negative = cytotoxicity, most hits filed as inhibitors. hit rate 6.6% among 94,000. AID 1345083; further: nearly all actives have a fitted effect of over 60% in size
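HEK 293 seeded at 250 cells/well receive compound via pintool. After 48 or 72 hr at 37 degree Celsius, 5% CO2 and 95% humidity, CellTiter-Glo is dispensed and luminescence read following 10 min at room temperature.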
An asterisk follows results filed as active; i = inactive; ? = inconclusive; nt = no result shown; [ ] = dose if it differs, or a comment. Sampled rows, rich in hits. Any-hit rate of the full collection: about 11%. Unless noted, the call rests on the fitted dose curve; in most records, active means well fitted curve in the direction sought with a large enough effect; inconclusive means small, poorly fitted or top-dose-only effect, or another doubt; inactive means no such curve, though single readings can be large; an effect the other way counts as inactive or inconclusive. On the % scale 0 is the no-effect control and ±100 the full control effect; potency means the concentration at half of the fitted maximal effect.

SMILES	Luciferase inh	3T3 cytotox	hNpr1 antagonist	HEK293 tox
NC1(C(=O)NCc2nc(-c3cccc(F)c3)c(-c3ccccn3)[nH]2)CCC1	i	-0.9%	-10.5%	-9.4%
Cn1ncc2c(C(=O)NCCN3CCOCC3)cc(C(C)(C)C)nc21	nt	-27.2%	nt	-8.8%
Cn1ncc2c(C(=O)NC3CCOCC3)cc(-c3cccc(C(F)(F)F)c3)nc21	nt	?	nt	-3.1%
CCN1C(=O)CCN(Cc2cn(C)c3ccccc23)CC12CCOCC2	nt	?	nt	79.4µM*
CN1CCC2(C1)CN(Cc1ccccc1)c1ccc(C(=O)Nc3ccc(F)cc3)cc12 (centres undefined)	i	25.1µM*	-0.5%[70.6 µM]	39.8µM*
Cn1ccc(NC(=O)C2(C)CCc3cnc(Nc4ccccc4)nc32)n1 (centres undefined)	i	?	-4.8%[70.6 µM]	100µM*
O=C1[C@@H]2C[C@@H](CN2Cc2ccccc2)Oc2ccccc2N1Cc1ccccc1	i	?	-22.1%[70.6 µM]	63.1µM*
COCCCNC(=O)c1cn2cc(-c3cccc(C#N)c3)sc2n1	nt	44.7µM*	nt	?
Fc1cccc(-n2cc(CN3CCCC4(CCOC4)C3)cn2)c1 (centres undefined)	i	-28.0%	2.0%	-11.6%
Cc1ccc(-c2cccc(CN3CCCC3C(=O)NCc3cccc(C(F)(F)F)c3)c2)cc1Cl (centres undefined)	nt	39.8µM*	nt	39.8µM*
COCCCn1c(=O)c(C(=O)N2CCN(C(=O)Nc3ccccc3)CC2)nc2cccnc21	nt	0.5%	nt	-6.1%
N#Cc1cccc(CN2CC[C@@H]3OCC(=O)N(Cc4ccccc4)[C@H]3CC2)c1	i	?	-14.7%[70.6 µM]	100µM*
COc1cccc(NC(=O)c2ccnc(-c3nnc4ccc(N(C)C)nn34)c2)c1	i	31.6µM*	-1.0%[70.6 µM]	?
Cc1cc(C(=O)N2CCCN(c3ccnc4ccnn34)CC2)ccc1Cl	nt	?	nt	44.7µM*
Cn1nc(C2CC2)cc1NC(=O)c1cccc(Cl)c1	nt	?	nt	-19.8%[172 µM]
O=C(Nc1ccc2c(c1)OCO2)C1CCc2sc(C(=O)N3CCCC3)cc2C1 (centres undefined)	?	22.4µM*	?	31.6µM*
Cn1c(CNC(=O)C2(C)CCCCC(=O)N2)nc2ccccc21 (centres undefined)	i	39.8µM*	-11.4%	44.7µM*
CCn1nc(CC(C)C)cc1C(=O)N(C)Cc1cccc(-n2cccn2)c1	i	?	-15.2%	50.1µM*
O=C(Nc1cccc(C(F)(F)F)c1)c1nc2c(o1)CCN(Cc1cccs1)CC2	8.91µM*	?	?	?
O=C(CCC1CCCC1)Nc1cccc(-c2nnc3n2CCCC3)c1	i	-28.4%	-30.4%	?
Cc1ccc(Cn2c(C3CCN(C(=O)c4ccc(C)c(C)c4)CC3)n[nH]c2=O)cc1	i	?	-15.7%	?
COc1ccc(-c2ccc(C(=O)N3CCN(C(=O)c4ccc(C)cc4)CC3)cc2)nn1	nt	-22.9%	nt	-25.0%
CC1Oc2ccc(NC(=O)c3cccs3)cc2CN(CCOc2ccccc2)C1=O (centres undefined)	i	?	-19.6%	39.8µM*
O=C(c1cc2cc(F)ccc2[nH]1)N1CCC(CO)(CCCc2ccccc2)CC1	i	?	-14.9%	?
Cc1ccccc1CNC(=O)C1CCN(C(=O)c2ncn3c2COC(c2ccccc2)C3)CC1 (centres undefined)	15.8µM*	-7.3%	-11.4%	-4.1%
SMILES	Luciferase inh	3T3 cytotox	hNpr1 antagonist	HEK293 tox
Cc1c(-c2ccccc2F)[nH]c2ccc(CNC(=O)C3CCNC3)cc12 (centres undefined)	20µM*	?	-18.2%	?
O=C(O)C1(Oc2ccc3ncccc3c2)CCN(c2cnccn2)CC1	i	i	-2.3%	i
O=C1NCCCc2[nH]c(-c3cnn(-c4cccc(F)c4)c3)nc21	22.4µM*	-23.5%	-20.7%	?
O=S(=O)(Cc1ccccc1)N1CCC(OC2CCN(Cc3ccccc3)CC2)CC1	i	?	-3.6%	?
Cc1cccc(-n2nc(C)c(CCC(=O)N3CCOCC3)c2Oc2ccccc2C)c1	i	?	-11.5%	?
CNC(=O)c1cc(C)nc2onc(C3CCCN(C(=O)c4cccnc4)C3)c12 (centres undefined)	nt	-16.8%	nt	-18.3%
CN1C(=O)C2(CCN(Cc3cccc4ccccc34)C2)c2ccccc21 (centres undefined)	i	?	-6.5%[70.6 µM]	28.2µM*
